Results from PubChem BioAssay (EPA / NIEHS).
The source made the active and inactive calls. Rule for the calls: active = hit-call score of the fitted dose curve at least 0.9, where 1 is the maximum; inactive = score below 0.9.

What follows are compounds tested on Signal transducer and activator of transcription 3 (Homo sapiens) (UniProt P40763) (assay: LTEA_HepaRG_STAT3: Life Technologies and Expression Analysis (LTEA) Assay for Signal transducer and activator of transcription (STAT3) using HepaRG (AID 2283529)). Details: mRNA level, 48 h; actives raise or lower the signal.
Sequence of Signal transducer and activator of transcription 3 (Homo sapiens) (P40763 whole entry, looked up): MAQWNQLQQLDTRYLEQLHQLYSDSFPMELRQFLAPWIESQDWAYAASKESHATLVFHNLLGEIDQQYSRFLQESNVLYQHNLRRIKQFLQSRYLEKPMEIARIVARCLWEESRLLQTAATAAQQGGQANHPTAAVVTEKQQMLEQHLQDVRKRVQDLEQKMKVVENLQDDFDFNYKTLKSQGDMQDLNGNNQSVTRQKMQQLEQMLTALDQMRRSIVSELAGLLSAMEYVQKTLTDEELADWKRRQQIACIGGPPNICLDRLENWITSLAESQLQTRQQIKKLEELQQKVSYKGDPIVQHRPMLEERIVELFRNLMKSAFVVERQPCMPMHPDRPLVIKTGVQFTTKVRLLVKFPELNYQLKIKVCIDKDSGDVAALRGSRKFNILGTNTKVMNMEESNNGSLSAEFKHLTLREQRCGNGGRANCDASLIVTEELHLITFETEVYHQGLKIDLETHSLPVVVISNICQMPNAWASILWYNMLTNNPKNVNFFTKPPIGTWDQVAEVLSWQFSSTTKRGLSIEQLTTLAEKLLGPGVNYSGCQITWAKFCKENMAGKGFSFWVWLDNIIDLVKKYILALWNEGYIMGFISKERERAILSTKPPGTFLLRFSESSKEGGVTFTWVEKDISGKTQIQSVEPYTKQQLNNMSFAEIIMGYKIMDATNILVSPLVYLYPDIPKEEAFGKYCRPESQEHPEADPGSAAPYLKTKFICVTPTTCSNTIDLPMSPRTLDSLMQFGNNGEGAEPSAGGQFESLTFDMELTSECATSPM
Experimental: LTEA_HepaRG is a cell based, multiplexed-readout assay that uses HepaRG, a human liver cell line, with measurements taken at 48 hours after chemical dosing on a 96-well plate.LTEA_HepaRG_STAT3 is one of 102 assay component(s) measured in the LTEA HepaRG cell culture assay. It is a marker of Cell proliferation, survival, death.Data from the assay component LTEA_HepaRG_STAT3 was analyzed into 1 endpoint. This assay endpoint, LTEA_HepaRG_STAT3, was analyzed with bidirectional fitting relative to DMSO as the negative control and baseline of activity. Using a type of inducible reporter, measures of mRNA induction for gain or loss-of-signal activity can be used to understand regulation of transcription factor activity. To generalize the intended target to other relatable targets, this assay endpoint is annotated to the dna binding intended target family, where the subfamily is stat protein.
A total of 1060 chemcials from the ToxCast library were tested in eight-point concentration-response experiments. Cell culture and cytotoxicity assays were conducted at Thermo Fisher Scientific's Custom Services facility (Madison, WI). A single lot of human HepaRG cells (Thermo Fisher Scientific, Frederick, MD) was used for the cell culture experiments. 96-well format collagen type I coated plates of human HepaRG cells were prepared using established methods. Briefly, cryopreserved HepaRG cells were thawed, plated at a density of approximately 100,000 cells/well in HepaRG Thaw, Plate, and General Purpose media (HPRG770, Thermo Fisher Scientific), and incubated for 48 hours. 0.5% DMSO was selected as vehicle control to balance the requisite need of DMSO in HepaRG cultures to maintain differentiation (for example, baseline metabolism, proportions of hepatocytes vs. cholangiocytes), while enabling further hepatic receptor pathway activation (for example, PXR and CAR) in response to chemical exposure. 48 hours after plating, the culture medium was replaced with HepaRG Serum-Free Incudtion Media. Cells were exposed to each test chemical in duplicate and maintained in CO2 incubators for another 48 hours. Chemical plates were thawed to room temperature and 200x concentrations of treatment groups were prepared. 8-point conentration-reponse curves were made with the highest exposure at 100 uM, followed by half-log dilutions, all in 0.5% DMSO. Each test plate contained variouse controls, induction positive controls (1mM phenobarbital), cytotoxicity positive controls ([…] aflatoxin B1), vehicle controls (0.5% DMSO), and total lysis controls (0.5% DMSO). Cell morphology images were taken using an Essen IncuCyte FLR automated microscope, with six 96-well plates imaged in about 24 minutes. Images were captured and exported and JPEG files. Spent culture media was transfered to black-well plates for the LDH assay, and remaining media was sorted at -80 C for later use. Cells were treated with RLT buffer and frozen until shipped for gene expression analysis. Total RNA was isolated from the cell suspension in 75 uL of Buffer RLT (Qiagen, Germantown, MD 20874) by Quintiles/Expression Analysis (Durham, NC) using a custom isolation procedure. Total RNA from each plate well was transferred to a preamplification plate. Fluidigm's 96.96 Dynamic ArrayTM (Fluidigm, Amsterdam, the Netherlands) technology was used for gene expression analyses by quantitative reverse transcription polymerase chain reaction (qRT-PCR, performed by Quintiles/Expression Analysis, Durham, NC)89. Standard TaqManTM Assays (Applied Biosystems/ThermoFisher Scientific, Foster City, CA) were used to assess the expression of 93 genes selected based on their selectivity and sensitivity to important hepatic receptors known to be modulated by environmental chemicals; importance in human hepatocyte functionality; and hepatotoxicity. […]
For CC(C)(C)CC(C)(C)c1ccc(O)c(-n2nc3ccccc3n2)c1, the outcome was “inactive”. In the case of OC1CCC(C2CCCCC2)CC1 (stereo not given), the outcome is reported as “inactive”. CC1=C(/C=C/C(C)=C/C=C/C(C)=C/C(=O)O)C(C)(C)CCC1 was tested, and the outcome was “inactive”. For N#C[C@@H]1CC(F)(F)CN1C(=O)CNC1CC2CCC(C1)N2c1ncccn1 (stereo not given in full), the AC50 was 12.5 µM (active). In the case of CC(C)(C)c1cc(C(C)(C)C)c(O)c(C(C)(C)C)c1, the outcome is reported as “inactive”. For CN(C)C=O, the outcome was “inactive”. With NC(=O)N1C(=O)C(C(=O)c2cc(Cl)cs2)c2cc(F)c(Cl)cc21 (stereo not given) the outcome was “inactive”. In the case of OC1CCCCC1, the outcome is reported as “inactive”. In the case of O=c1c(-c2ccc(O)cc2)coc2cc(O)ccc12, the outcome is reported as “inactive”. CC(O)CO (stereo not given) was tested, and the outcome was “inactive”. For COC(=O)CCCCC(=O)OC, the outcome was “inactive”. c1ccc2cc3c(ccc4ccccc43)cc2c1 was tested, and the AC50 was 8.31 µM (active). With Cc1cc(C)c(O)c(C)c1 the outcome was “inactive”. With CCCCCCCCCCCCN1CCCC1=O the outcome was “inactive”. For CC[C@H](C)[C@@H](C(=O)O)n1sc2ccccc2c1=O, the outcome was “inactive”. O=C(OCCOCCOC(=O)c1ccccc1)c1ccccc1 was tested, and the outcome was “inactive”. With CC(=O)CC(C)(C)O the outcome was “inactive”. For COCC(C)O (stereo not given), the outcome was “inactive”. In the case of NC(=O)N(O)[C@@H]1C=C[C@H](Oc2cccc(Oc3ccc(F)cc3)c2)C1, the outcome is reported as “inactive”. For O=C(O)Cc1cc(I)c(Oc2cc(I)c(O)c(I)c2)c(I)c1, the outcome was “inactive”. In the case of CCOC(=O)CC(O)(CC(=O)OCC)C(=O)OCC, the outcome is reported as “inactive”. With CCCCCCC(=O)O the outcome was “inactive”. CC(=O)NC1(c2cccc(F)c2)CCN(CC[C@@]2(c3ccc(Cl)c(Cl)c3)CN(c3ccccc3)C(=O)CO2)CC1 was tested, and the outcome was “inactive”. In the case of C#C[C@]1(O)CC[C@H]2[C@@H]3CCC4=CC(=O)CC[C@@H]4[C@H]3CC[C@@]21C, the outcome is reported as “inactive”. CCCCCCCCCCCCCCCS(=O)(=O)Oc1ccccc1 was tested, and the outcome was “inactive”. In the case of CC(C)CCCCCCOC(=O)CCCCC(=O)OCCCCCCC(C)C, the outcome is reported as “inactive”. In the case of Oc1cc2ccccc2c2ccccc12, the outcome is reported as “inactive”. For CCCOC(=O)c1ccc(O)cc1, the outcome was “inactive”. In the case of C=C(C)C(=O)OCCC(F)(F)C(F)(F)C(F)(F)C(F)(F)C(F)(F)C(F)(F)F, the outcome is reported as “inactive”. For CCN(CC)CCNc1ccc(CNC=O)c2sc3ccc(OC)cc3c(=O)c12, the AC50 was 83.4 µM (active). CC#C[C@]1(O)CC[C@H]2[C@@H]3CCC4=CC(=O)CCC4=C3[C@@H](c3ccc(N(C)C)cc3)C[C@@]21C was tested, and the outcome was “inactive”. For Oc1cccc(O)c1, the outcome was “inactive”. For CN1CCN(c2ccccc2/C=C2\SCCN(c3ccc(Cl)c(Cl)c3)C2=O)CC1, the outcome was “inactive”. For CC(C)(C)c1cccc(C(C)(C)C)c1O, the outcome was “inactive”. For CCc1ccc(CCOc2ccc(CC3SC(=O)NC3=O)cc2)nc1 (stereo not given), the outcome was “inactive”. With CN1CCC[C@H]1c1cccnc1 the outcome was “inactive”. Nc1cccc2c(N)cccc12 was tested, and the outcome was “inactive”. CCCCCCCC(=O)O was tested, and the outcome was “inactive”. With O=[N+]([O-])c1ccc(O)cc1 the outcome was “inactive”. In the case of c1ccc2c(c1)Cc1ccccc1-2, the outcome is reported as “inactive”.
